# KCNQ2 inh: KCNQ2 (rat) channel inhibition; O88943; CHO-K1 KCNQ2, FluxOR thallium flux, 20 min; active compounds read low; B-score at 10 µM; hit rate 1.1% among 310,000; AID 2156;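 active = fluorescence ratio B-score at most minus 3 library SDs, with starting brightness B-score within 2 library SDs, cut at about -5.5 in these data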
# KCNQ2 pot: potentiators of rat KCNQ2 potassium channel; O88943; CHO-K1 KCNQ2, FluxOR thallium flux fluorescence; active compounds read high; B-score at 10 µM; hit rate 0.54% among 310,000;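 active = fluorescence ratio B-score at least 3 SD of library B-scores, with initial fluorescence B-score within 3 of them, cut at about 5.3 in these data; same plate scores as AID 2156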;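 note: B-score of peak minus minimum over baseline fluorescence ratio after K+ and Tl+ stimulus; positive B-score means potentiation of KCNQ2 with more thallium influx and brighter signal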
# Kir21 conf inh: confirmation of mouse Kir2.1 potassium channel inhibitors. Tl flux remaining, % of negative control (active compounds read low), % at 10 µM. shares compounds with KCNQ2 pot. hit rate 41% among 2,300. Kir2.1-expressing cells, FluxOR thallium flux fluorescence; active compounds read low;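 active = Primary-screen hit whose thallium flux fell at least 3 control SD below untreated wells in both duplicates, with normal baseline fluorescence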
# Target sequence (P35561 whole entry, looked up): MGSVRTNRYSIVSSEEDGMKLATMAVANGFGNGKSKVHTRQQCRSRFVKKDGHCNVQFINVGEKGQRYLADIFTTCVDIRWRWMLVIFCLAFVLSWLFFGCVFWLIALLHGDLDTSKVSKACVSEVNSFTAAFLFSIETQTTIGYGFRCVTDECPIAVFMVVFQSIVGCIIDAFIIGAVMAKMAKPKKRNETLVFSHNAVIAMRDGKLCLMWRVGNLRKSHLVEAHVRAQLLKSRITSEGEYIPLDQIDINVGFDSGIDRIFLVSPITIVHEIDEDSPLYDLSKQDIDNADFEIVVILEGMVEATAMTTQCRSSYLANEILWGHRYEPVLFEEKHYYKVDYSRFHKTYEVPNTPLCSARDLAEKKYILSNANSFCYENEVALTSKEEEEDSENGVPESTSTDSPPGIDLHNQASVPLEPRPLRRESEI
# HEK293 ctr: counter-screen for Kir2.1 inhibitors: effect in parental HEK293 cells. shares compounds with KCNQ2 pot. FluxOR signal as % of negative control (100 = no effect), % at 10 µM. hit rate 19% among 2,300. FluxOR thallium flux fluorescence; 0% = unstimulated blank wells. AID 2105;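 active = dye signal at least 3 control SD above or below untreated wells in both duplicates, raw fluorescence within 3, either direction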;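 note: percent is based on the flux ratio of peak minus minimum fluorescence over baseline F0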
# CHO-K1 Tl ctr: alters thallium flux in parental CHO-K1 cells, KCNQ2 counter-screen; shares compounds with KCNQ2 pot; FluxOR thallium flux fluorescence; zero = vehicle mean+3SD, 100% = vehicle-minus-blank window; activity increase over 3SD of controls, % at 10 µM; hit rate 43% among 1,200; AID 2282;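 active = signal rise of at least 3 SD above the untreated control mean, in both duplicate wells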;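 note: counter screen of KCNQ2 potentiator hits so any rise reflects channel-independent effects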
# KCNQ1 pot spec: tests whether KCNQ2 potentiators also act on human KCNQ1 | CHO KCNQ1 stable, FluxOR thallium flux fluorescence; beyond 3SD, as % of vehicle-control signal | AID 2283 | activation over 3SD threshold, % at 10 µM | shares compounds with KCNQ2 pot | hit rate 28% among 1,200;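 active = fluorescence ratio rise of at least 3 SD of vehicle wells above their mean, in both replicate wells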
# KCNQ2 pot confirm: confirmation of rat KCNQ2 potassium channel potentiators. shares compounds with KCNQ2 pot. CHO-KCNQ2 cells, FluxOR thallium flux fluorescence. potentiation, less the hit threshold, % at 10 µM. hit rate 68% among 1,200;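 active = fluorescence ratio rising 3 SD or more over the vehicle control mean in both replicates, plus primary screen hit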;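 note: peak minus minimum thallium fluorescence divided by baseline after K/Tl stimulus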
# Kir2-1 sel: mouse Kir2.1 off-target activity of KCNQ2 potentiators; shares compounds with KCNQ2 pot; HEK293 Kir2.1, FluxOR thallium flux fluorescence; activity over 3SD threshold, % at 10 µM; hit rate 2% among 1,200; AID 2345;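 active = fluorescence ratio rise of at least 3 SD above the vehicle-control mean, seen in both replicates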
# KCNQ2 W236L pot: potentiates the retigabine-insensitive rat KCNQ2 W236L mutant channel | shares compounds with KCNQ2 pot | CHO KCNQ2-W236L, automated patch clamp current | current increase over 3SD of negative controls (%), active compounds read high, % at 25 µM | hit rate 10% among 940;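 active = current increase at least 3 SD of the untreated controls above them in both duplicate recordings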
# Hits are given with their value; 0 = inactive; - = no result given. Shown are actives, neighbours in structure and some others; about 1.6% of the full set was active somewhere.
SMILES,KCNQ2 inh,KCNQ2 pot,Kir21 conf inh,HEK293 ctr,others
CC(=O)OC1=C(C#N)Cn2ccc3cccc1c32,0,0,55%,0,
COCCCNC(=O)c1cn(CC(C)C)c(=O)c2c1c1ccccc1n2C,0,0,-,-,
CCc1nc2ccc(C(=O)NC3CCC(C)CC3)cc2nc1CC (stereo unspecified),0,0,-,-,
CCn1c(SCC(=O)OCc2ccccc2)nnc1-c1ccco1,0,-,0,0,
Cc1ccc(-n2cc(CNCCCn3ccnc3C)c(-c3ccc(F)cc3)n2)cc1,0,-,60%,0,
CCCc1nc2sc3c(c2c(=O)n1NC(=O)CCC(=O)OC)CCCC3,0,9.3,0,0,CHO-K1 Tl ctr=6.2;KCNQ1 pot spec=3.4;KCNQ2 pot confirm=31;Kir2-1 sel=0;KCNQ2 W236L pot=0
O=C(N/N=C/c1ccc(-c2ccc(S(=O)(=O)Nc3ncccn3)cc2)o1)c1cc2ccccc2cc1O,0,5.55,0,0,CHO-K1 Tl ctr=0;KCNQ1 pot spec=0;KCNQ2 pot confirm=0;Kir2-1 sel=0
CCOC(=O)CCSc1nc(C(C)(C)C)cc(C(F)(F)F)c1C#N,0,-,-,-,
CCOc1ccc(C(=O)NC(C(=O)NCc2ccccc2OC)C(C)C)cc1 (stereo unspecified),0,-,-,-,
COc1cccc(NC(=O)NCCCSC2CCCCC2)c1,0,6.54,0,0,CHO-K1 Tl ctr=0;KCNQ1 pot spec=0;KCNQ2 pot confirm=13.4;Kir2-1 sel=0;KCNQ2 W236L pot=0
OC1(c2ccc(Cl)cc2)CCN(Cc2c[nH]c3ccccc23)CC1,0,0,33.5%,0,
COc1ccc(NS(=O)(=O)c2cc3c4c(c2)CCN4C(=O)CC3)cc1OC,0,-,-,-,
O=C(N[C@@H](Cc1ccccc1)C(=O)NC1CC1)c1ccc(Cl)cc1,0,-,-,-,
CCOc1ccc(CN(CCC#N)C(=S)NC(=O)c2ccccc2)cc1,0,0,-,-,
CSc1nc2c(c(=O)[nH]1)C(c1ccc(Cl)cc1)CC(=O)N2 (stereo unspecified),0,-,0,0,
CCc1nc(C)cn1S(=O)(=O)c1cc(Br)ccc1OC,0,0,24%,0,
OCCCC1CCCN(Cc2cn[nH]c2-c2ccc(F)cc2F)C1 (stereo unspecified),0,0,-,-,
COc1ccc(Cl)cc1NC(=O)NCC1CCN(Cc2cc(C)ccc2C)CC1,0,-,-,-,
CC(=O)c1c(C)[nH]c(C(=O)Nc2nc(-c3ccc(Cl)cc3)cs2)c1C,0,0,-,-,
CCc1cccc(NC(=O)Cn2c(=O)n(CCC(=O)NCC3CCCO3)c(=O)c3cc(OC)c(OC)cc32)c1 (stereo unspecified),0,-,-,-,
Cc1ccc(NC(=O)c2nc(S(=O)(=O)Cc3ccccc3)ncc2Cl)cc1,0,0,-,-,
CC1CCN(CC(=O)Nc2ccc(N3CCCCCC3)cc2)CC1,0,5.92,-,-,CHO-K1 Tl ctr=7.2;KCNQ1 pot spec=0;KCNQ2 pot confirm=0;Kir2-1 sel=0
COc1ccc(NS(=O)(=O)c2ccc3c(c2)N(C(C)=O)CCO3)cc1,0,0,-,-,
O=C(Oc1c(CN2CCOCC2)cc(Cl)c2cccnc12)c1cccs1,0,-,-,-,
COc1ccc(Cl)cc1NC(=O)CN(C)C1CCCCC1,0,-,-,-,
SMILES,KCNQ2 inh,KCNQ2 pot,Kir21 conf inh,HEK293 ctr,others
CCOC(=O)c1c(NS(C)(=O)=O)sc2c1CCC(C)C2 (stereo unspecified),0,0,0,178%,
S=C(NCCCN1CCOCC1)N1CCN(c2nc(-c3ccc(Cl)cc3)cs2)CC1,0,-,-,-,
CCOCCCNC(=O)c1ccc2c(c1)ncn2-c1ccccc1OC,0,-,-,-,
CC[n+]1c(/C=C/Nc2ccccc2)sc2ccccc21,0,0,-,-,
Cc1ccc2oc(C(=O)N(Cc3ccncc3)CC3CCCO3)c(C)c2c1 (stereo unspecified),0,-,-,-,
O=C(CCNC(=O)c1ccc(Br)cc1)NCc1ccccn1,0,-,-,-,
CCOc1ccc(C(=O)NC(=S)N(Cc2ccccc2)Cc2ccccc2)cc1,0,20,0,176%,CHO-K1 Tl ctr=0;KCNQ1 pot spec=0;KCNQ2 pot confirm=0.5;Kir2-1 sel=0;KCNQ2 W236L pot=0
CC(C)Oc1ccc(C(=O)N2CCN(C(=O)c3ccco3)CC2)cc1,0,-,-,-,
CCc1noc(C)c1C(=O)N(CC)CC(=O)Nc1ccccc1C(F)(F)F,0,0,-,-,
O=Cc1cccn1-c1nccc(-c2ccco2)n1,0,-,-,-,
S=c1[nH]nc(-c2ccncc2)n1/N=C/c1cccc(Cl)c1,0,0,-,-,
CCc1nnc(NC(=O)c2cccnc2SC)s1,0,0,-,-,
CC(=O)/C=C/n1c(=S)oc2ccccc21,0,5.4,0,0,CHO-K1 Tl ctr=0;KCNQ1 pot spec=0;KCNQ2 pot confirm=0;Kir2-1 sel=0
CCOc1c(C)cnc2c1c(=O)n(Cc1cccc(Cl)c1)c(=O)n2C,0,-,-,-,
COc1ccc(NC(=O)c2cc(OC)c(OC)c(OC)c2Br)cc1OC,0,0,-,-,
O=C(COC(=O)C1(c2ccc(Cl)cc2)CCCC1)Nc1ncc(C(F)(F)F)cc1Cl,0,-,-,-,
COc1ccc(NC(=O)CC2C(=O)N(Cc3ccccc3)C(=S)N2CCN2CCOCC2)cc1 (stereo unspecified),0,-,-,-,
Cc1cc(OCC(=O)NNC(=S)NC(=O)c2ccc(Br)o2)ccc1Cl,0,8.11,0,0,CHO-K1 Tl ctr=90.4;KCNQ1 pot spec=0;KCNQ2 pot confirm=0;Kir2-1 sel=0
O=C(Nc1cccc(S(=O)(=O)N2CCCCC2)c1)C1CC(=O)N(c2ccc3c(c2)OCCO3)C1 (stereo unspecified),0,0,-,-,
COc1cc(NC(=O)COC(=O)c2ccccc2SCC(=O)N2CCCC2)cc(OC)c1,0,0,-,-,
CCCCn1c(SCC(N)=O)nc2c(sc3ccccc32)c1=O,0,0,-,-,
COc1cc(C)c(S(=O)(=O)NOCc2ccc([N+](=O)[O-])cc2)c(C)c1C,0,0,-,-,
CCOCCn1c(SC(C)C(C)=O)nc2c1c(=O)[nH]c(=O)n2C (stereo unspecified),0,-,-,-,
CCC1CCCCN1C(=S)NC(=O)c1cccc([N+](=O)[O-])c1 (stereo unspecified),0,0,0,347.5%,
COc1ccc(S(=O)(=O)N2CCOC2CNC(=O)C(=O)NCC(C)C)cc1OC (stereo unspecified),0,-,-,-,
SMILES,KCNQ2 inh,KCNQ2 pot,Kir21 conf inh,HEK293 ctr,others
COc1ccc(C(=O)NNC(=O)C(=O)Nc2ccc(C)c(Cl)c2)cc1,0,0,-,-,
COc1ccccc1N1CCN(C(=O)CSc2nc(C)c(Cc3ccccc3)c(=O)[nH]2)CC1,0,9.15,0,0,CHO-K1 Tl ctr=0;KCNQ1 pot spec=0;KCNQ2 pot confirm=28.7;Kir2-1 sel=0;KCNQ2 W236L pot=0
Fc1cccc2sc(Nc3nnc(-c4ccco4)o3)nc12,0,16,0,310%,CHO-K1 Tl ctr=130;KCNQ1 pot spec=0;KCNQ2 pot confirm=45;Kir2-1 sel=0;KCNQ2 W236L pot=0
O=C(O)C1CCC(NSc2ccccc2[N+](=O)[O-])CC1 (stereo unspecified),0,0,-,-,
CC(=O)/C(C#N)=C1\NC(=O)C(Cc2ccc(C)c(C)c2)S1 (stereo unspecified),0,7.18,0,0,CHO-K1 Tl ctr=3.5;KCNQ1 pot spec=0;KCNQ2 pot confirm=0;Kir2-1 sel=0
Cc1ccc(NC(=O)C(C)OC(=O)Cc2c[nH]c3ccccc23)cc1 (stereo unspecified),0,0,52.5%,0,
